Screening data deposited in PubChem BioAssay by The Scripps Research Institute Molecular Screening Center.
Shown are actives, neighbours in structure and some others; about 5.7% of the full set was active somewhere.
AHR act = human AHR activation; P35869; AHR-responsive luciferase reporter cells, luminescence; activation, % at 5 µM; 2.5% of 320,000 active; AID 2796; in the data active means activation above about 47%
Target sequence (P35869 whole entry, looked up): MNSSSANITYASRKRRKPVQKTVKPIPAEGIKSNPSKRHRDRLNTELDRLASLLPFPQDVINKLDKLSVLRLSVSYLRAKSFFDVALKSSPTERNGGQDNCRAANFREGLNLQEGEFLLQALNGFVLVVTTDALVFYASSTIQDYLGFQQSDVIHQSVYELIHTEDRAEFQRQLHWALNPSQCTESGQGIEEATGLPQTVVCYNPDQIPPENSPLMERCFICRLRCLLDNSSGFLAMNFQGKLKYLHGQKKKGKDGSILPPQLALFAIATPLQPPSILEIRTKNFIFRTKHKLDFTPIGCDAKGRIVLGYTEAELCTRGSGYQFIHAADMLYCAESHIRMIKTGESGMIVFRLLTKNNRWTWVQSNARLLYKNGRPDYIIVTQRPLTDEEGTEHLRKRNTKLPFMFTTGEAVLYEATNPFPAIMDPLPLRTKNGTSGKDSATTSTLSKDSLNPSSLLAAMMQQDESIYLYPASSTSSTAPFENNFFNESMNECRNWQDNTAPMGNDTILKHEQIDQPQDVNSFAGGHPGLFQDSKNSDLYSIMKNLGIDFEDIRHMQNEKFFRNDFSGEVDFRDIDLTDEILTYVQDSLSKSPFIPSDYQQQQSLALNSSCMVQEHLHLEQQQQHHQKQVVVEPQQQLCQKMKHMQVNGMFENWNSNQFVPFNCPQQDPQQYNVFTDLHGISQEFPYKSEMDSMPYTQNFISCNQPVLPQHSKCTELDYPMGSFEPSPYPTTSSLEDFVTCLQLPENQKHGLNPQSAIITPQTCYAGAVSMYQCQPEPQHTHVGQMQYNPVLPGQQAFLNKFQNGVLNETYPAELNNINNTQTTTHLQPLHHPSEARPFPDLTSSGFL
hcDAF12 agonist = H. contortus DAF-12 activation, primary screen. activation, % at 6.8 µM. HEK293 hcDAF-12 lit1-tk-luc reporter, luminescence; 0% DMSO, 100% Δ7-dafachronic acid. AID 652067. 1.4% of 370,000 active;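 active means activation above the mean of all tested compounds plus 3 SD, cut at about 5.5% in these data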
ssDAF-12 act = S. stercoralis DAF-12 activation, primary screen; HEK293 ssDAF-12/GRIP1 lit1-tk-luc reporter, luminescence; % of 3 µM dafachronic acid response; AID 652126; activation, % at 6.8 µM; 1% of 370,000 active;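 active means activation above the mean over all tested compounds plus 3 SD, cut at about 0.9% in these data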
DAX1 inh-1 = DAX1 (NR0B1) inhibition, primary screen; inhibition, % at 6.8 µM; AID 652010; 1.1% of 370,000 active; HEK293T StAR-luciferase reporter, SF-1/DAX-1 repression relief;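 active means inhibition above the mean over all tested compounds plus 3 SD, cut at about 3.6% in these data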;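 further: higher inhibition means more luminescence from relief of DAX-1 repression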
hgDAF-12 ag = hgDAF-12 agonism, primary luciferase screen; activation, % at 6.8 µM; HEK293 GAL4-hgDAF12 UAS-luciferase reporter, agonist luminescence; normalized to butyrate control; 1.8% of 370,000 active;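 active means activation above a cutoff set at the mean of all screened compounds plus 3 SD, cut at about 10% in these data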
DAX1 inh-2 = inhibitors of human orphan nuclear receptor DAX1 (NR0B1) | P51843 | inhibition, % at 6.75 µM | 0.99% of 340,000 active | HEK293 Gal4-DAX1 luciferase reporter, luminescence | AID 504766;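 active means inhibition above the mean over all tested compounds plus 3 SD, cut at about 4.2% in these data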;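 further: inhibition shows as a rise in luminescence from relieved DAX1 repression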
Numbers stand for hits; . = inactive; / = not tested or not shown.

SMILES	AHR act	hcDAF12 agonist	ssDAF-12 act	DAX1 inh-1	hgDAF-12 ag	DAX1 inh-2
Cc1ccc(CN2CCN(Cc3cn(C)nc3C)CC2CCO)o1 (configuration not stated)	.	.	.	.	.	.
Cc1cc2nc(/C=C/c3cccnc3)[nH]c2cc1C	/	6.4	1.7	4.0	.	.
CCOC(=O)C(C(=O)Nc1nc2ccccc2s1)C1CCCCC1 (configuration not stated)	.	.	.	.	.	.
O=[N+]([O-])c1ccc(-c2ncc(-c3ccc(Br)cc3)o2)cc1	.	.	.	.	.	.
CN(C)S(=O)(=O)c1cccc(C(=O)Nc2ccccc2Cl)c1	.	.	.	.	.	.
CCOc1ccccc1NC(=O)c1cccc(NC(=O)C2CCCC2)c1	60	.	.	.	.	.
O=C(CSc1nncs1)NC(=O)Nc1ccc2c(c1)OCCO2	.	.	.	.	12	.
CCc1nc2ccc(C(=O)NCCCN3CCCC3=O)cn2c1N(CCC(C)C)CCN(C)C	/	.	.	.	.	/
O=C(Nc1ccc(F)cc1)c1cnccn1	/	.	.	.	.	.
COc1ccc(/C=N/Nc2ncc(-c3ccccc3)cn2)c(OC)c1	.	.	.	.	.	.
O=C(CSCc1nc2ccccc2[nH]1)Nc1ccc2ccccc2c1	60.4	.	.	.	.	.
COc1ccccc1C1Nc2cccc3cccc(c23)N1	60	.	.	.	.	.
CCn1c(SCC(=O)N2CCC(C)CC2)nc2c([nH]c3ccccc32)c1=O	/	.	.	.	.	.
COc1ccc(OCC(=O)Nc2ccc3c(c2)CCC3)cc1	.	.	.	.	.	.
Cc1cc2oc(=O)c3c(c2cc1OCc1nn[nH]n1)CCCC3	.	.	.	.	.	.
CCOc1nc(-c2ccncc2)nc2ccccc12	114	.	.	.	.	.
O=C1NC(c2ccccc2)CCO1 (configuration not stated)	.	.	.	.	.	.
O=C(CCCC(=O)n1cnc2ccccc21)n1cnc2ccccc21	.	.	.	.	.	.
O=C(NCc1ccccn1)c1nn(-c2ccccc2)c(=O)c2ccccc12	.	.	.	.	.	.
Cc1nc(N)nc(COc2ccccc2)n1	.	.	.	.	.	8.4
Cc1noc(/C=C/N(C)C)c1S(=O)(=O)N(C)CC(=O)N1CCc2ccccc21	.	/	/	/	/	/
CCC(C)c1ccccc1NC(=O)CN(CC)CC(=O)Nc1ccc2c(c1)OCCO2 (configuration not stated)	.	.	.	.	.	.
O=C(NN1C(=O)C2C3C=CC(O3)C2C1=O)c1cccc(O)c1 (configuration not stated)	.	.	.	.	.	.
COc1ccc([N+](=O)[O-])cc1NC(=O)CSc1nccc(C)n1	69	.	.	.	.	.
Cc1cccc(NC(=O)CSc2nc3c([nH]c4ccccc43)c(=O)n2C)c1	.	6.0	.	.	.	.
SMILES	AHR act	hcDAF12 agonist	ssDAF-12 act	DAX1 inh-1	hgDAF-12 ag	DAX1 inh-2
COc1ccc(CCNC(=O)C(C)SCC(=O)Nc2ccc(F)cc2)cc1 (configuration not stated)	.	.	.	.	.	.
O=C(CNS(=O)(=O)c1ccccc1)OCC(=O)c1c[nH]c2ccccc12	47.4	.	.	.	.	.
O=C(Nc1ncc(Cc2cccc([N+](=O)[O-])c2)s1)c1ccco1	.	.	.	.	.	.
O=C(CSc1ccc(-c2ccccc2)nn1)c1cccs1	.	.	.	.	12	.
CCOC(=O)c1c(C)[nH]c(C(=O)N/N=C/c2ccc(Br)cc2)c1C	67	.	.	.	.	.
COc1cc2c(cc1NC(=O)C(C)N1CCN(S(=O)(=O)c3ccccc3[N+](=O)[O-])CC1)oc1ccccc12 (configuration not stated)	.	6.0	.	.	.	.
O=C(NC(=S)Nc1ccc(N2CCCCC2)cc1)c1cccs1	.	.	.	.	12	.
CC(=O)OCC(=O)N1N=C(c2ccc3ccccc3c2)CC1c1ccccc1 (configuration not stated)	.	.	.	.	.	.
CCCCn1c2ccccc2c2nnc(SCC(=O)NC3=NN=C(c4ccccc4)CS3)nc21	61	.	.	.	.	/
